# Source: PubChem BioAssay
# This is a sample that favours compounds with a hit; in the whole collection about 4% have one here.
# Rv3671c inh – inhibitors of M. tuberculosis serine protease Rv3671c | inhibition, % at 5.96 µM | 320,000 compounds, 0.048% hits | AID 2606; in the data active = inhibition above about 38%;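 also: extracellular domain of Rv3671c used as enzyme; 0% = enzyme with DMSO and 100% = no enzyme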
# Mtb UGM inh – Mtb UDP-galactopyranose mutase inhibition. inhibition, % at 10 µM. purified UGM, fluorescence polarization probe displacement. P9WIQ1. 320,000 compounds, 0.06% hits; in the data active = inhibition above about 10%, passing the limit was not always enough
# Mtb betalactam – beta-lactam sensitization of Mtb H37Rv | M. tuberculosis H37Rv growth with meropenem, percent inhibition | AID 434955 | inhibition, % at 25 µM | 330,000 compounds, 0.27% hits;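 also: growth measured after seven days incubation then overnight dye step; 0% = bacteria only wells and 100% = bacteria with antibiotic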
# FBA Mtb inh – inhibits M. tuberculosis FBA enzyme | purified M. tuberculosis FBA, fluorescence read-out | inhibition, % at 1 µM | 360,000 compounds, 2.3% hits; in the data active = inhibition above about 27%;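 also: 0% = vehicle and 100% = reference inhibitor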
# Target sequence (P9WQA3 whole entry, looked up): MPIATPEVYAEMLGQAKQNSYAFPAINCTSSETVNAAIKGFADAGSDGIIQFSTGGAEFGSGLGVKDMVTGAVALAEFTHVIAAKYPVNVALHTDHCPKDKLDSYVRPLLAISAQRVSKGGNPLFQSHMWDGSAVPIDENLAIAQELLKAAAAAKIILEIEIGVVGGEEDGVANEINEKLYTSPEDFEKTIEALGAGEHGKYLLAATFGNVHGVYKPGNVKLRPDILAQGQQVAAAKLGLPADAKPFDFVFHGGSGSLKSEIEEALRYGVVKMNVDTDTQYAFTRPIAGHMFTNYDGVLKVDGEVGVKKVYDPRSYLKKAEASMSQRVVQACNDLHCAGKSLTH
# GDH-TPI inh – inhibits GDH-TPI coupling enzymes, artifact for Mtb FBA screen; GDH-TPI coupled enzyme counterscreen, NADH absorbance; inhibition, % at 4.8 µM; 360,000 compounds, 1.2% hits; AID 588335; in the data active = inhibition above about 30%;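 also: 0% = DMSO wells and 100% = wells lacking the enzyme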
# RecA splice inh – blocks M. tuberculosis RecA intein splicing. P9WHJ3. cell-free RecA intein splicing, fluorescence. inhibition, % (no concentration beside the values). 290,000 compounds, 0.75% hits. AID 2221; in the data active = inhibition above about 30%;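 also: 0% = vehicle wells and 100% = reference inhibitor control wells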
# GFP chromo cs – counter-screen GFP chromophore formation inhibition; EC50, µM; 2,100 compounds, 83% hits; shares compounds with RecA splice inh; AID 434968; cell-free GFP chromophore formation, fluorescence
# Numbers without * were called inactive; . = no result shown. Unless noted, no rule for the calls is given here.
SMILES,Rv3671c inh,Mtb UGM inh,Mtb betalactam,FBA Mtb inh,GDH-TPI inh,RecA splice inh,GFP chromo cs
N=c1c2c(ncn1Cc1ccco1)Oc1ccc3ccccc3c1C2c1ccccc1 (stereo not drawn),-148.2,0.9,78.0,-6.8,-3.4,30.1*,32.8*
CC(NC(=O)COC(=O)c1cc(NS(=O)(=O)c2ccc(Cl)c([N+](=O)[O-])c2)ccc1O)C1CC2CCC1C2 (stereo not drawn),-28.4,0.5,1.1,-0.2,4.5,48.2*,>38
COc1ccc(C2=NN(c3nc(C)cc(C)n3)C(=O)C2)cc1,-12.6,0.9,2.5,6.4,0.6,78.3*,6.87*
O=C(Oc1ccc(-c2ccccc2)cc1)c1ccco1,.,.,.,0.2,6.9,.,.
CCOc1cc(C(=O)N2CCC(CC3CC(c4cccc(Br)c4)=NO3)(C(=O)NCC3CCCCC3)CC2)cc(OCC)c1OCC (stereo not drawn),-11.9,-2.9,1.4,5.2,17.1,-0.4,.
CCCc1[nH]nc2c1C(CCC)C(C#N)=C(N)O2 (stereo not drawn),-8.0,3.6,-9.8,3.5,2.8,63.9*,34.8*
O=C(OCn1ncc(Br)c(Br)c1=O)c1ccccc1Cl,-9.5,2.6,100.3,0.0,6.7,63.9*,1.75*
Cc1ccc(S(=O)(=O)N2CCN(C(=O)c3ccccc3Cc3ccccc3)CC2)c(C)c1,2.4,-0.4,2.3,-0.6,-2.1,30.3*,>38
Cc1cc(C)c(CNC(=O)c2cc(C3CC3)nc3c2cnn3C(C)C)c(=O)[nH]1,0.3,0.8,-1.5,7.0,8.4,.,.
CS(=O)(=O)c1nc(-c2ccccc2)cc(C(F)(F)F)n1,-9.2,5.3,98.3,2.9,3.1,65.9*,12.7*
CCN1C(=O)C(O)(CC(=O)C(C)(C)C)c2cc(Br)ccc21 (stereo not drawn),-13.7,0.9,-1.9,-2.0,4.6,-9.7,.
COc1ccc(OC)c(/C=N/NC(=O)c2nnn(-c3nonc3N)c2-c2cccs2)c1,-6.7,4.6,6.0,6.5,12.6,-0.5,.
CC(=O)Nc1ccc(NC(=O)CS(=O)(=O)c2cn(CC(=O)N3CCCC3)c3ccccc23)cc1,-8.3,0.0,-3.4,4.9,-3.1,3.8,.
COc1cccc(OC(=O)CSc2nnc(-c3ccccc3Br)o2)c1,-0.2,2.1,-9.1,0.6,9.1,74.1*,26.2*
Cn1ncnc2c(=O)n(C)c(=O)nc1-2,-187.8,-0.2,100.3,-2.9,12.5,97.2*,0.0902*
COc1ccc(-c2c(C)oc3c(CN4CCOCC4)c(O)ccc3c2=O)cc1OC,8.9,4.9,-0.3,17.6,8.6,-0.6,.
CC(=O)c1c(C)nc(-c2ccc(Cl)cc2)nc1N=CN(C)C,-19.1,1.0,7.1,7.6,-7.5,-4.4,>38
COc1ccccc1-c1cn[nH]c(=S)n1,-0.3,2.7,-9.9,5.4,6.6,35.0*,>38
CCOC(=O)c1c(NC(=O)COC(=O)c2ccccn2)sc(C(=O)N(C)C)c1C,-12.1,5.5,-3.1,2.1,-2.4,1.0,.
COc1ccc(-c2cc(N3CCCC3)n3ncnc3n2)cc1,-0.5,2.3,-3.2,6.2,18.2,3.2,.
COc1ccc(Nc2oc(-c3ccc(OC)cc3)nc2C#N)cc1,7.1,-1.0,-9.9,0.2,-2.4,-3.1,.
COc1cc(/C=C/C(=O)c2ccc3c(c2)OCO3)cc(OC)c1OC,6.8,0.3,63.5,0.2,10.0,.,.
COc1ccc(C2C(O)C(c3c[nH]c4ccccc34)=NN2C(=O)CCl)cc1 (stereo not drawn),29.0,-0.9,99.5,16.3,18.7,87.4*,2.27*
Cc1[nH]nc2c1C(c1ccsc1C)C(C#N)=C(N)O2 (stereo not drawn),2.2,4.1,-4.7,-5.3,10.0,47.6*,27.8*
Cc1nc(C(F)(F)F)ccc1C(=O)N1CCC1(C)C(=O)NCc1cccs1 (stereo not drawn),.,.,.,-0.9,5.3,.,.
O=C(COC(=O)c1cc(Cl)ccc1O)NCCNC(=O)COC(=O)c1cc(Cl)ccc1O,3.9,-1.0,2.5,6.4,-3.0,0.0,.
COc1cccc(CC(=O)Nc2ccc3c(c2)c(=O)n(C)n3-c2ccc(C(C)(C)C)cc2)c1,.,.,.,6.3,5.6,.,.
Fc1ccccc1/C=N/Nc1ncnc2nc[nH]c12,9.7,-0.7,5.2,-2.1,28.4,-7.3,.
CCCc1[nH][nH]c(=O)c1C(c1cccc(Cl)c1)C(C#N)C#N (stereo not drawn),0.4,-5.1,-7.1,1.7,5.2,51.5*,9.41*
